Data on nine compounds can be found in PubChem BioAssay (NCI).

The panel holds about 83,000 compounds, 20% with a hit somewhere; the sample as a whole holds those more often.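 Percent growth is the endpoint: 0 to 100 indicates growth inhibition (40 means 60% inhibition), 0 means no net growth, and negative values indicate cell death.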 Values without a mark were called inactive. The source made the active and inactive calls. The calls were made as follows: active = growth percent below 10; inactive = the rest.

Test systems include SK-MEL-2 melanoma; EKVX NSCLC; SN12C renal; UO-31 renal; TK-10 renal; ACHN renal; A498 renal; CCRF-CEM leukemia; MOLT-4 leukemia; SR leukemia; RPMI-8226 leukemia; OVCAR-8 ovarian; OVCAR-5 ovarian; OVCAR-4 ovarian; SK-OV-3 ovarian; IGROV1 ovarian; OVCAR-3 ovarian; HS 578T breast; CAKI-1 renal; NCI/ADR-RES ovarian.
What all share (experiment): NCI-60 one-dose screen, 48 h (100 = growth as untreated, 0 = no growth, -100 = all killed)
Holding throughout (conditions): 10 µM unless noted

Take `O=C(Cc1ccc(/C=C/C(=O)c2ncc[nH]2)cc1)Nc1ccc(F)cc1`: the growth in the test with SK-MEL-2 melanoma was 79.1%; with EKVX NSCLC it was 34.8%; in the test on SN12C renal, 17.4%; with UO-31 renal it was 17.2%; in the test with TK-10 renal, 35.9%; in the test with ACHN renal it was 46.4%. Also, the growth in the test with A498 renal is 66.9%; in the test on CCRF-CEM leukemia, 2.63% (active); with MOLT-4 leukemia, 14.7%; in the test with SR leukemia, -2.77% (active); in the test with RPMI-8226 leukemia, -17.9% (active); with OVCAR-8 ovarian, -6.92% (active). The growth is 49.1% in the test on OVCAR-5 ovarian; 36.6% in the test on OVCAR-4 ovarian; 52% in the test with SK-OV-3 ovarian; 39% in the test on IGROV1 ovarian; 2.36% (active) in the test on OVCAR-3 ovarian; 35.4% in the test with HS 578T breast.
For `CCNc1ncnc2c1cnn2C1CCCO1` (stereo not drawn), the growth was 116% in the test on SK-MEL-2 melanoma; 115% with EKVX NSCLC; 103% with SN12C renal; 86% in the test with UO-31 renal; 116% with TK-10 renal; 104% with ACHN renal. The growth in the test with CAKI-1 renal is 101%; in the test with CCRF-CEM leukemia, 87.6%; in the test with MOLT-4 leukemia, 92.3%; with SR leukemia it was 94.3%; in the test on RPMI-8226 leukemia, 98.5%; with OVCAR-5 ovarian, 102%. Besides, the growth with OVCAR-4 ovarian is 108%; in the test with SK-OV-3 ovarian, 104%; in the test on OVCAR-3 ovarian it was 111%; in the test on HS 578T breast it was 113%; with NCI/ADR-RES ovarian, 100%.
For the compound `CCCCn1c(-c2ccc(C(=O)O/N=C(\N)c3ccc4c(c3)OCO4)cc2)nc(-c2ccccc2)c1-c1ccccc1`, the growth in the test on SK-MEL-2 melanoma was 84.9%; in the test with EKVX NSCLC, 51.8%; in the test on SN12C renal, 39.3%; with UO-31 renal, -62.3% (active); in the test on TK-10 renal, 37.1%; in the test with ACHN renal it was -85.8% (active). Besides, the growth in the test with CAKI-1 renal is 11.5%; in the test with CCRF-CEM leukemia, -30% (active); in the test on MOLT-4 leukemia, 7.23% (active); in the test on SR leukemia, -29.2% (active); in the test on RPMI-8226 leukemia, 29.6%; with OVCAR-8 ovarian, 44.5%. In addition, the growth was 54.1% in the test with OVCAR-5 ovarian; 40.1% with OVCAR-4 ovarian; 89.5% with SK-OV-3 ovarian; -68.5% (active) in the test on IGROV1 ovarian; 38.5% with OVCAR-3 ovarian; 18.6% in the test on NCI/ADR-RES ovarian.
Turning to `COc1ccc(SC2c3cc(OC)c(OC)cc3Oc3nc(N)c(C#N)c(N)c32)cc1` (stereo not drawn), the growth with SK-MEL-2 melanoma was -26.3% (active); in the test with EKVX NSCLC, -51.7% (active); with SN12C renal, -90.6% (active); with UO-31 renal it was -100% (active); with TK-10 renal, -49.6% (active); with ACHN renal, -95.6% (active). Moreover, the growth in the test with A498 renal is -13.8% (active); in the test on CCRF-CEM leukemia, -37.2% (active); with MOLT-4 leukemia, -26.8% (active); in the test with SR leukemia it was -36.2% (active); in the test with RPMI-8226 leukemia, -36.1% (active); in the test on OVCAR-8 ovarian it was -85.4% (active). Also, the growth was -71.7% (active) with OVCAR-5 ovarian; -97.1% (active) with OVCAR-4 ovarian; -81.3% (active) in the test with SK-OV-3 ovarian; -77.1% (active) in the test on IGROV1 ovarian; -96.1% (active) in the test on OVCAR-3 ovarian; -2.22% (active) in the test on HS 578T breast. Also, in the test on NCI/ADR-RES ovarian, the growth was -16.3% (active).
Regarding `CN(C)c1ccc(N=Nc2ccccn2)c(O)c1`, the growth is 27.1% with SK-MEL-2 melanoma; 17% in the test on EKVX NSCLC; 11.3% in the test with SN12C renal; -8.47% (active) with UO-31 renal; 38.9% with TK-10 renal; 6.69% (active) in the test with ACHN renal. The growth with A498 renal was 48.2%; with CCRF-CEM leukemia it was 2.26% (active); in the test with MOLT-4 leukemia it was 2.31% (active); in the test on SR leukemia it was 3.79% (active); in the test with RPMI-8226 leukemia, 16.2%; with OVCAR-8 ovarian it was 16%. Besides, the growth is 68.6% with OVCAR-5 ovarian; 28.3% in the test with OVCAR-4 ovarian; 19.5% in the test with SK-OV-3 ovarian; 14.9% with IGROV1 ovarian; 33.2% in the test on OVCAR-3 ovarian; 60.9% in the test on HS 578T breast. Besides, the growth with NCI/ADR-RES ovarian was 12.4%.
In the case of `O=[N+]([O-])c1ccccc1/C=N\NC(=S)N/N=C/c1ccccc1[N+](=O)[O-]`, the growth in the test on SK-MEL-2 melanoma was 56.6%; in the test with EKVX NSCLC it was 70.5%; with SN12C renal it was 86.3%; in the test with UO-31 renal, 27.4%; in the test on TK-10 renal, 46.8%; with ACHN renal, 78.8%. Further, the growth is 42.2% in the test with CAKI-1 renal; 82.7% with CCRF-CEM leukemia; 37.8% with MOLT-4 leukemia; 19% in the test on SR leukemia; 87.3% with RPMI-8226 leukemia; 102% in the test on OVCAR-8 ovarian. Further, the growth with OVCAR-4 ovarian was 98.9%; with SK-OV-3 ovarian, 69.1%; in the test on IGROV1 ovarian it was 15%; in the test on OVCAR-3 ovarian it was -27% (active); in the test on HS 578T breast it was 62.9%; in the test on NCI/ADR-RES ovarian, 14.4%.
In the case of `CN1CCN(c2nc(NCCCCNc3ccnc4cc(Cl)ccc34)c3ccccc3n2)CC1`, the growth is 87.3% with SK-MEL-2 melanoma; 80.7% with EKVX NSCLC; 79.8% in the test with SN12C renal; 46.1% in the test with UO-31 renal; 73% in the test with TK-10 renal; 74.3% with ACHN renal. Moreover, the growth in the test with A498 renal is 71.1%; with CCRF-CEM leukemia it was 35.3%; in the test with MOLT-4 leukemia, 43.9%; with SR leukemia it was -26.6% (active); in the test with RPMI-8226 leukemia it was -8.38% (active); with OVCAR-8 ovarian, 38.3%. Also, the growth was 112% with OVCAR-5 ovarian; 68.5% in the test with OVCAR-4 ovarian; 104% in the test on SK-OV-3 ovarian; 78.2% with IGROV1 ovarian; 76.6% with OVCAR-3 ovarian; 81.1% with HS 578T breast.
With `COc1cccc(/C=C2\Oc3cc(OCCN4CCCC4)ccc3C2=O)c1`, the growth with SK-MEL-2 melanoma was 102%; with EKVX NSCLC, 89.3%; in the test with SN12C renal it was 97.3%; in the test on UO-31 renal it was 80.8%; in the test on TK-10 renal, 89.3%; in the test on ACHN renal, 104%. Besides, the growth in the test with CAKI-1 renal was 98.5%; in the test with CCRF-CEM leukemia it was 71.6%; in the test on MOLT-4 leukemia it was 88.9%; in the test on SR leukemia it was 22.2%; in the test with RPMI-8226 leukemia it was 91.7%; in the test with OVCAR-8 ovarian, 98.4%. In addition, the growth with OVCAR-4 ovarian is 111%; with SK-OV-3 ovarian it was 108%; in the test with IGROV1 ovarian, 98.6%; in the test with OVCAR-3 ovarian it was 97%; in the test on HS 578T breast it was 91.8%; in the test on NCI/ADR-RES ovarian it was 93.8%.
For `O=C(COc1ccc(/C=C2\COc3ccccc3C2=O)cc1)Nc1nccs1`, the growth in the test on SK-MEL-2 melanoma was 72.8%; with EKVX NSCLC, 102%; with SN12C renal it was 114%; in the test with UO-31 renal, 73.2%; in the test on TK-10 renal, 88.7%; in the test with ACHN renal, 94.1%. Moreover, the growth with CAKI-1 renal was 103%; in the test with CCRF-CEM leukemia it was 7.16% (active); with SR leukemia, -2.82% (active); in the test on RPMI-8226 leukemia it was -0.182% (active); in the test with OVCAR-8 ovarian it was 85%; with OVCAR-5 ovarian it was 93%. For the same compound, the growth with OVCAR-4 ovarian is 92.9%; with SK-OV-3 ovarian, 127%; with IGROV1 ovarian it was 3.63% (active); in the test on OVCAR-3 ovarian, 95.8%; with HS 578T breast it was -38.3% (active); with NCI/ADR-RES ovarian it was 86.1%.
